High-throughput results as filed in PubChem.
Compounds with a hit are over-represented: about 19% of the library has one in this group of screens.
RORgamma inh = qHTS for inhibitors of ROR gamma transcriptional activity; Nuclear receptor ROR-gamma (Mus musculus), P51450; Drosophila S2 Gal4-RORgamma UAS-luciferase reporter, 20 h; Potency, µM (series often up to 53.6 µM), for the others: at the top dose activity change, negative = inhibition, most hits filed as inhibitors; actives 5.4% (n = 310,000); AID 2551, 2010; note: nearly all actives have a fitted effect of over 60% in size
Target sequence (P51450 whole entry, looked up, the tested form may be a part): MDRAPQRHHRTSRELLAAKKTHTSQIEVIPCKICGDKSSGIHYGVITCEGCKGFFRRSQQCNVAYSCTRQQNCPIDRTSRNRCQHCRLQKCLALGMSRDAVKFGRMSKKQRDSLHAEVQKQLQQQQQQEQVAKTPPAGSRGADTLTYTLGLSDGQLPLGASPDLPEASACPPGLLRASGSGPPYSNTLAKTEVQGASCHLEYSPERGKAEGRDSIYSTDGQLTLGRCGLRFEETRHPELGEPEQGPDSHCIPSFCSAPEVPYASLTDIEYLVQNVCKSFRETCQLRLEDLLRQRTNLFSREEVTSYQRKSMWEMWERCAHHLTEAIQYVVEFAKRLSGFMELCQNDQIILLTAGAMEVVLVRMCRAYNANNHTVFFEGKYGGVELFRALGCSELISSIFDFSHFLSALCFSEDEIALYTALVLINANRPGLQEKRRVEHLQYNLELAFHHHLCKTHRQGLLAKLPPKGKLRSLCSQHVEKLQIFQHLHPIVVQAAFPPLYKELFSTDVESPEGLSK
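A Gal4/UAS one-hybrid system in insect cells: metallothionein-promoter Gal4–ROR gamma fusion plus Photinus luciferase reporter. Copper sulfate 700 uM final, 20 hr ambient incubation, luminescent detection after 10 min with reagent.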
Gal4-VP16 FLuc = VP16 counterscreen qHTS for inhibitors of ROR gamma transcriptional activity. Drosophila S2 Gal4-VP16 UAS-luciferase, luminescence, 20 h. Potency, µM (highest dose often 53.6 µM), for inactives: top-dose activity, negative = inhibition, usual class: inhibitors. actives 3.5% (n = 310,000). AID 2546, 2010;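 note: Gal4-VP16 expression switched on by copper sulfate through the metallothionein promoter; nearly all actives have a fitted effect of over 50% in size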
TDP1 cell noCPT = qHTS for Inhibitors of human tyrosyl-DNA phosphodiesterase 1 (TDP1): qHTS in cells in absence of CPT | DT40 Tdp1-/- hTDP1 cells, no CPT, ATP luminescence, 48 h | Potency, µM (top dose mostly 46.2 µM), for the others: at the top dose activity change, negative = growth inhibition, hits mostly inhibitors | actives 15% (n = 420,000); note: nearly all actives have a fitted effect of over 55% in size
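No-CPT arm: Tdp1-/-;hTDP1 DT40 cells (400/well) plus compounds, incubated ≥48 hr at 37 °C. Readout CellTiter-Glo luminescence.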
TDP1 block = qHTS Assay for Inhibitors of Tyrosyl-DNA Phosphodiesterase (TDP1); actives 0.28% (n = 350,000); AID 485290, 2010; Tyrosyl-DNA phosphodiesterase 1 (Homo sapiens), Q9NUW8; recombinant TDP1, AlphaScreen DNA substrate cleavage; Potency, µM (top dose mostly 130 µM), without a hit: top-dose activity change, negative = inhibition, usual class: inhibitors; note: nearly all actives have a fitted effect of over 40% in size
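Signal: AlphaScreen proximity between streptavidin donor and anti-FITC acceptor beads on intact substrate. Reaction: Tdp1 1 nM, substrate 15 nM final, 5 min RT after 15 min compound preincubation.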
DT40 TDP1 CPT = qHTS for Inhibitors of human tyrosyl-DNA phosphodiesterase 1 (TDP1): qHTS in cells in presence of CPT; AID 686979, 2013; Potency, µM (series often up to 46.2 µM), without a hit: at the top dose activity change, negative = growth inhibition, actives largely listed as inhibitors; actives 12% (n = 420,000); chicken DT40 Tdp1-/-;hTDP1 cells + 20 nM CPT, ATP luminescence, 48 h; note: nearly all actives have a fitted effect of over 55% in size
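Cell growth measured by CellTiter-Glo luminescence after a minimum 48 h, 37 C compound exposure with 20 nM CPT in Tdp1-knockout DT40 cells stably expressing hTDP1, seeded 400/well; qHTS titration format.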
* marks the source's active call; other numbers are inactive results; ? = inconclusive; . = no result shown; [ ] = remark or other dose. Calls come from the whole dose curve; as a rule, active = well fitted curve in the direction sought with a large enough effect; inconclusive = small, poorly fitted or top-dose-only effect, or another doubt; inactive = no such curve, though single readings can be large; an effect the other way counts as inactive or inconclusive. % is set by controls: 0 for no effect and ±100 for the full control effect; potency is the fitted concentration of half-maximal effect.

SMILES	RORgamma inh	Gal4-VP16 FLuc	TDP1 cell noCPT	TDP1 block	DT40 TDP1 CPT
Cc1ccc(-n2c(SCC(=O)Nc3cccc(C)c3)nc3c(oc4ccccc43)c2=O)cc1	29%	5%	-10%	2%	1%
Cc1ccc(CS(=O)(=O)c2ccc(C(=O)N3CCCCC3)cc2[N+](=O)[O-])cc1	-13%	-4%	?	6%	?
O=C(Nc1cccc(O)c1)c1ccc(Br)c(S(=O)(=O)N2CCCCC2)c1	-20%	-15%	-29%	3%	-24%
Cc1cccc(CSCc2ccc(C(=O)NCCc3ccccc3)o2)c1	.	.	13µM*	8%	?
COc1ccc2c(c1)sc(N)[n+]2Cc1cc(C)cc2cccnc12	22%	-17%	2.6µM*	3%	4.6µM*
CCCOc1ccc(C2c3c(-c4c(C)cc(C)cc4O)n[nH]c3C(=O)N2CCO)cc1 (centres undefined)	.	.	23µM*	2%	21µM*
COc1ccc(-c2cc(C#N)nc(Oc3ccc(Cl)cc3)n2)cc1	-18%	-16%	-1%	0%	-1%
Nc1c(Br)cc(/C=C/c2ccnc3ccccc23)cc1Br	.	.	10µM*	.	?
O=C(Nc1ccccc1N1CCCCC1)c1cccc(OC(F)F)c1	3%	3%	?	.	?
CCCNc1ncnc2c1c(-c1ccccc1)cn2-c1ccccc1	.	.	23µM*	5%	15µM*
O=C(NC1=NCCS1)c1cccc(OC(F)F)c1	11µM*	-29%	15%	1%	-5%
Cc1cc(OCn2ccc(C(=O)O)n2)ccc1Cl	?	16µM*	-1%	4%	1%
COC(=O)c1c(NC(=O)c2ccc([N+](=O)[O-])o2)sc2c1CCN(C(C)C)C2	?	?	0.82µM*	4%	0.58µM*
Cc1cc(C)cc(NC(=O)N2CCN(c3cc(-c4noc(C)n4)ccc3C)CC2)c1	.	.	?	1%	?
Cn1nnnc1SCC(=O)c1c(N)n(C2CC2)c(=O)[nH]c1=O	.	.	4%	1%	3%
Nc1ccc(N2CCCCC2)c2nonc12	-28%	3%	16µM*	3%	26µM*
Cc1ccc(C)c(NC(=O)c2nc(Cl)ccc2Cl)c1	-10%	?	0%	0%	-19%
CC(C)NC(=O)Nc1ccc2c(c1)C(=O)N([C@H](C)CO)C[C@H](C)[C@@H](CN(C)Cc1ccc(C(F)(F)F)cc1)OCCCC[C@H](C)O2	.	.	?	.	21µM*
Cc1ccsc1C(=O)N1CCC1(C)C(=O)NCC(C)(C)C (centres undefined)	.	.	-19%	.	-24%
Nc1nonc1-n1nnc(C(=O)N/N=C/c2ccccc2)c1CSc1ccccc1	-45%	-2%	-7%	8%	8%
C[C@]12c3[nH]c4ccc(Cl)cc4c3CCN1C(=O)[C@@H](CC(=O)NCCC1=CCCCC1)C[C@@H]2C(=O)N1CCOCC1	.	.	16µM*	1%[56.1 µM]	12µM*
O=C(O)Cc1ccc(NS(=O)(=O)c2ccc3c(c2)OCCO3)cc1	.	.	-2%	.	2%
Cc1ccc(Cn2nc(C)c(C(=O)NCC(c3cccs3)N3CCOCC3)c2Cl)cc1 (centres undefined)	.	.	23µM*	.	21µM*
COc1ccc(CNC(=O)c2ccc(-c3ccc(F)c(F)c3)c3ccoc23)cc1OC	.	.	15µM*	.	21µM*
COc1ccc(C(=O)Nn2c(SCC(=O)N3CCC(C)CC3)nc3ccccc3c2=O)cc1	10µM*	10µM*	-21%	1%	-17%
SMILES	RORgamma inh	Gal4-VP16 FLuc	TDP1 cell noCPT	TDP1 block	DT40 TDP1 CPT
CC1=C(CC(=O)O)c2cc(F)ccc2C1=Cc1ccc(S(C)(=O)=O)cc1	.	.	?	.	-26%
COCc1[nH][nH]c(=O)c1C=Nc1ccc(Oc2ccccc2)cc1	4%	6%	-14%	4%	-6%
CCCCN(C)C(=O)C(Cc1ccccc1)NS(=O)(=O)c1ccc2c(c1)CCC(=O)N2 (centres undefined)	39%	-10%	-27%	4%	-27%
Cc1ccc(CSc2nnc(-c3cccc(S(=O)(=O)N4CCOCC4)c3)n2CC(C)C)cc1	?	-19%	8.2µM*	6%	13µM*
COc1ccc(C2C(C#N)=C(N)N(N(C)C)C3=C2C(=O)CC(C)(C)C3)cc1 (centres undefined)	27%	5%	11%	.	-4%
O=C(Cn1nnc(-c2ccccc2)n1)N/N=C/c1cc([N+](=O)[O-])c(Cl)cc1Cl	3%	?	?	3%	?
C=CCn1c(SCC(C)=O)nc2scc(-c3ccc(C)o3)c2c1=O	-37%	-18%	?	.	?
CCC(C(=O)NC(C)(C)C)N(C(=O)Cn1nnc(-c2ccccc2F)n1)c1cnc2ccccc2c1 (centres undefined)	9%	16%	-27%	0%	-6%
C=CCNc1nc(NCc2cccc(OC)c2)c2sc(-c3ccccc3)cc2n1	.	.	4.1µM*	.	5.8µM*
COc1ccc(-c2c(C)nn3c(N4CCN(Cc5ccccc5)CC4)cc(C)nc23)cc1OC	18%	-3%	23µM*	3%	23µM*
O=C(Nc1ccc(Cl)c(S(=O)(=O)N2CCCCC2)c1)c1cnccn1	.	.	-15%	2%	-21%
COC(=O)C(C)N1C(=O)S/C(=C/c2cc(C)n(-c3ccccn3)c2C)C1=O (centres undefined)	-1%	?	16µM*	4%	?
CCOC(=O)c1ccc2c(c1)nc(SC/C(O)=C(\C#N)c1nc3ccccc3[nH]1)n2CC	5µM*	-2%	?	6%	?
COc1ccc(OC)c(-c2noc(CSc3nnc(Cc4ccccc4)n3-c3cccc(C)c3)n2)c1	.	.	23µM*	9%	18µM*
NN/C(=C\[N+](=O)[O-])Nc1ccccc1	?	-7%	21µM*	4%	?
COc1cccc(-c2cc(C(=O)NCc3ccco3)no2)c1	?	9%	-23%	4%	5%
COc1cc(/C=N/n2cnn(Cc3ccccc3Cl)c2=S)cc(OC)c1OC	42%	?	?	3%	-29%
COc1cccc(NC(=O)Cn2c(=O)n(-c3ccc(C)cc3)c(=O)c3ccc(C(=O)NCc4ccco4)cc32)c1	.	.	?	-2%	16µM*
O=C(/C=C/c1ccco1)N/C(=C\c1ccco1)C(=O)NCCc1nc2ccccc2[nH]1	29%	2%	?	9%	-27%
O=C(O)C1C2C=CC(C2)C1C(=O)NCCc1ccncc1 (centres undefined)	-38%	2%	-16%	.	-6%
